# Experimental data taken from PMC11006913.
# Numbering of substitutions follows the chain as printed.
# Tests used:
# Experiment in all cases: PBM; 200 nM protein, PBS
# Conditions in all cases: dsDNA, one strand shown
# SIX6 [1] = molecular target: T1, SIX6 (Homo sapiens, UniProt O95475 114-200, L167I)
# T1 sequence: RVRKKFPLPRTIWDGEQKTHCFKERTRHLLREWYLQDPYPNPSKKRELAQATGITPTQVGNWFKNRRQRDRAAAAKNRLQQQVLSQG
# SIX6 [2] = molecular target: T2, SIX6 (Homo sapiens, UniProt O95475 114-200, L143V)
# T2 sequence: T1 sequence with L30V, I54L
# SIX6 [3] = molecular target: T3, SIX6 (Homo sapiens, UniProt O95475 114-200, H141N)
# T3 sequence: T1 sequence with H28N, I54L
# SIX6 [4] = molecular target: T4, SIX6 (Homo sapiens, UniProt O95475 114-200, T165P)
# T4 sequence: T1 sequence with T52P, I54L
# SIX6 [5] = molecular target: T5, SIX6 (Homo sapiens, UniProt O95475 114-200, L167M)
# T5 sequence: T1 sequence with I54M
# SIX6 [6] = molecular target: T6, SIX6 (Homo sapiens, UniProt O95475 114-200, L143M)
# T6 sequence: T1 sequence with L30M, I54L
# SIX6 [7] = molecular target: T7, SIX6 (Homo sapiens, UniProt O95475 114-200, L143I)
# T7 sequence: T1 sequence with L30I, I54L
# SIX6 [8] = molecular target: T8, SIX6 (Homo sapiens, UniProt O95475 114-200, T165G)
# T8 sequence: T1 sequence with T52G, I54L
# HOXA2 [9] = molecular target: HOXA2 (Homo sapiens, UniProt O43364 129-215, R185T)
# Chain of HOXA2 (Homo sapiens, UniProt O43364 129-215, R185T) (O43364 129-215 R185T): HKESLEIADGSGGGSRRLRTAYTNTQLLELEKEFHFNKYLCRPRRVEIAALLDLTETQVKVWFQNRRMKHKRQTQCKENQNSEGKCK
# SIX6 [10] = molecular target: T9, SIX6 (Homo sapiens, UniProt O95475 114-200, T139Q)
# T9 sequence: T1 sequence with T26Q, I54L
# SIX6 [11] = molecular target: T10, SIX6 (Homo sapiens, UniProt O95475 114-200, T165A)
# T10 sequence: T1 sequence with T52A, I54L
# HOXA2 [12] = molecular target: HOXA2 (Homo sapiens, UniProt O43364 129-215, R185K)
# Chain of HOXA2 (Homo sapiens, UniProt O43364 129-215, R185K) (O43364 129-215 R185K): as the sequence (O43364 129-215 R185T) above, with T57K counted along it
# SIX6 [13] = molecular target: T11, SIX6 (Homo sapiens, UniProt O95475 114-200, L167V)
# T11 sequence: T1 sequence with I54V
# SIX6 [14] = molecular target: T12, SIX6 (Homo sapiens, UniProt O95475 114-200)
# T12 sequence: T1 sequence with I54L
# SIX6 [15] = molecular target: T13, SIX6 (Homo sapiens, UniProt O95475 114-200, T165I)
# T13 sequence: T1 sequence with T52I, I54L
# HOXA2 [16] = molecular target: HOXA2 (Homo sapiens, UniProt O43364 129-215, Y150S)
# Chain of HOXA2 (Homo sapiens, UniProt O43364 129-215, Y150S) (O43364 129-215 Y150S): as the sequence (O43364 129-215 R185T) above, with Y22S, T57R counted along it
# HOXA2 [17] = molecular target: HOXA2 (Homo sapiens, UniProt O43364 129-215)
# Chain of HOXA2 (Homo sapiens, UniProt O43364 129-215) (O43364 129-215): as the sequence (O43364 129-215 R185T) above, with T57R counted along it
# HOXB6 = HOXB6 (Homo sapiens, UniProt P17509 132-218, K202E)
# Chain of HOXB6 (P17509 132-218 K202E): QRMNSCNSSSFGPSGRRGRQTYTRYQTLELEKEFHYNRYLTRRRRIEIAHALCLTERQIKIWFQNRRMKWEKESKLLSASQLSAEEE
sequence,measurement,setting,value
GTCCGGAC,binding signal,SIX6 [1],"9.13 upbm affinity estimate (log intensity, higher = more binding, comparable within an allelic series)"
same,binding signal,SIX6 [2],"8.97 upbm affinity estimate (log intensity, higher = more binding, comparable within an allelic series)"
same,binding signal,SIX6 [3],"8.97 upbm affinity estimate (log intensity, higher = more binding, comparable within an allelic series)"
same,binding signal,SIX6 [4],"9.02 upbm affinity estimate (log intensity, higher = more binding, comparable within an allelic series)"
same,binding signal,SIX6 [5],"9.09 upbm affinity estimate (log intensity, higher = more binding, comparable within an allelic series)"
same,binding signal,SIX6 [6],"9.15 upbm affinity estimate (log intensity, higher = more binding, comparable within an allelic series)"
same,binding signal,SIX6 [7],"9.08 upbm affinity estimate (log intensity, higher = more binding, comparable within an allelic series)"
same,binding signal,SIX6 [8],"9.27 upbm affinity estimate (log intensity, higher = more binding, comparable within an allelic series)"
same,binding signal,HOXA2 [9],"7.42 upbm affinity estimate (log intensity, higher = more binding, comparable within an allelic series)"
same,binding signal,SIX6 [10],"9.2 upbm affinity estimate (log intensity, higher = more binding, comparable within an allelic series)"
same,binding signal,SIX6 [11],"9.14 upbm affinity estimate (log intensity, higher = more binding, comparable within an allelic series)"
same,binding signal,HOXA2 [12],"10.6 upbm affinity estimate (log intensity, higher = more binding, comparable within an allelic series)"
same,binding signal,SIX6 [13],"9.17 upbm affinity estimate (log intensity, higher = more binding, comparable within an allelic series)"
same,binding signal,SIX6 [14],"9.13 upbm affinity estimate (log intensity, higher = more binding, comparable within an allelic series)"
same,binding signal,SIX6 [15],"9.13 upbm affinity estimate (log intensity, higher = more binding, comparable within an allelic series)"
same,binding signal,HOXA2 [16],"10.6 upbm affinity estimate (log intensity, higher = more binding, comparable within an allelic series)"
same,binding signal,HOXA2 [17],"7.3 upbm affinity estimate (log intensity, higher = more binding, comparable within an allelic series)"
CCCTCGGC,binding signal,SIX6 [1],"9.06 upbm affinity estimate (log intensity, higher = more binding, comparable within an allelic series)"
same,binding signal,SIX6 [2],"8.91 upbm affinity estimate (log intensity, higher = more binding, comparable within an allelic series)"
same,binding signal,SIX6 [3],"9.09 upbm affinity estimate (log intensity, higher = more binding, comparable within an allelic series)"
same,binding signal,SIX6 [4],"8.86 upbm affinity estimate (log intensity, higher = more binding, comparable within an allelic series)"
same,binding signal,SIX6 [5],"9.04 upbm affinity estimate (log intensity, higher = more binding, comparable within an allelic series)"
same,binding signal,SIX6 [6],"9.07 upbm affinity estimate (log intensity, higher = more binding, comparable within an allelic series)"
same,binding signal,SIX6 [7],"8.97 upbm affinity estimate (log intensity, higher = more binding, comparable within an allelic series)"
same,binding signal,SIX6 [8],"9.07 upbm affinity estimate (log intensity, higher = more binding, comparable within an allelic series)"
same,binding signal,SIX6 [10],"9.11 upbm affinity estimate (log intensity, higher = more binding, comparable within an allelic series)"
same,binding signal,SIX6 [11],"8.99 upbm affinity estimate (log intensity, higher = more binding, comparable within an allelic series)"
same,binding signal,SIX6 [13],"8.92 upbm affinity estimate (log intensity, higher = more binding, comparable within an allelic series)"
same,binding signal,SIX6 [14],"9.04 upbm affinity estimate (log intensity, higher = more binding, comparable within an allelic series)"
same,binding signal,SIX6 [15],"9.03 upbm affinity estimate (log intensity, higher = more binding, comparable within an allelic series)"
CGTCGCGC,binding signal,SIX6 [1],"9.07 upbm affinity estimate (log intensity, higher = more binding, comparable within an allelic series)"
same,binding signal,SIX6 [2],"9.04 upbm affinity estimate (log intensity, higher = more binding, comparable within an allelic series)"
same,binding signal,SIX6 [3],"9.11 upbm affinity estimate (log intensity, higher = more binding, comparable within an allelic series)"
same,binding signal,SIX6 [4],"9.07 upbm affinity estimate (log intensity, higher = more binding, comparable within an allelic series)"
same,binding signal,SIX6 [5],"9 upbm affinity estimate (log intensity, higher = more binding, comparable within an allelic series)"
same,binding signal,SIX6 [6],"9.11 upbm affinity estimate (log intensity, higher = more binding, comparable within an allelic series)"
same,binding signal,SIX6 [7],"9.05 upbm affinity estimate (log intensity, higher = more binding, comparable within an allelic series)"
same,binding signal,SIX6 [8],"9.08 upbm affinity estimate (log intensity, higher = more binding, comparable within an allelic series)"
same,binding signal,HOXA2 [9],"7.22 upbm affinity estimate (log intensity, higher = more binding, comparable within an allelic series)"
same,binding signal,SIX6 [10],"9.27 upbm affinity estimate (log intensity, higher = more binding, comparable within an allelic series)"
same,binding signal,SIX6 [11],"9.17 upbm affinity estimate (log intensity, higher = more binding, comparable within an allelic series)"
same,binding signal,HOXA2 [12],"10.4 upbm affinity estimate (log intensity, higher = more binding, comparable within an allelic series)"
same,binding signal,SIX6 [13],"8.92 upbm affinity estimate (log intensity, higher = more binding, comparable within an allelic series)"
same,binding signal,SIX6 [14],"9.06 upbm affinity estimate (log intensity, higher = more binding, comparable within an allelic series)"
same,binding signal,SIX6 [15],"8.97 upbm affinity estimate (log intensity, higher = more binding, comparable within an allelic series)"
same,binding signal,HOXA2 [16],"10.5 upbm affinity estimate (log intensity, higher = more binding, comparable within an allelic series)"
same,binding signal,HOXA2 [17],"7.41 upbm affinity estimate (log intensity, higher = more binding, comparable within an allelic series)"
AGCGCCCG,binding signal,SIX6 [1],"9.03 upbm affinity estimate (log intensity, higher = more binding, comparable within an allelic series)"
same,binding signal,SIX6 [2],"8.99 upbm affinity estimate (log intensity, higher = more binding, comparable within an allelic series)"
same,binding signal,SIX6 [3],"9.03 upbm affinity estimate (log intensity, higher = more binding, comparable within an allelic series)"
same,binding signal,SIX6 [4],"9.05 upbm affinity estimate (log intensity, higher = more binding, comparable within an allelic series)"
same,binding signal,SIX6 [5],"9.04 upbm affinity estimate (log intensity, higher = more binding, comparable within an allelic series)"
same,binding signal,SIX6 [6],"9.02 upbm affinity estimate (log intensity, higher = more binding, comparable within an allelic series)"
same,binding signal,SIX6 [7],"8.98 upbm affinity estimate (log intensity, higher = more binding, comparable within an allelic series)"
same,binding signal,HOXB6,"8.99 upbm affinity estimate (log intensity, higher = more binding, comparable within an allelic series)"
same,binding signal,SIX6 [8],"8.98 upbm affinity estimate (log intensity, higher = more binding, comparable within an allelic series)"
same,binding signal,SIX6 [10],"8.94 upbm affinity estimate (log intensity, higher = more binding, comparable within an allelic series)"
same,binding signal,SIX6 [11],"8.98 upbm affinity estimate (log intensity, higher = more binding, comparable within an allelic series)"
same,binding signal,SIX6 [13],"8.97 upbm affinity estimate (log intensity, higher = more binding, comparable within an allelic series)"
same,binding signal,SIX6 [14],"8.99 upbm affinity estimate (log intensity, higher = more binding, comparable within an allelic series)"
same,binding signal,SIX6 [15],"9 upbm affinity estimate (log intensity, higher = more binding, comparable within an allelic series)"
CCCTAGGG,binding signal,SIX6 [1],"8.88 upbm affinity estimate (log intensity, higher = more binding, comparable within an allelic series)"
same,binding signal,SIX6 [2],"8.72 upbm affinity estimate (log intensity, higher = more binding, comparable within an allelic series)"
same,binding signal,SIX6 [3],"8.93 upbm affinity estimate (log intensity, higher = more binding, comparable within an allelic series)"
same,binding signal,SIX6 [4],"8.83 upbm affinity estimate (log intensity, higher = more binding, comparable within an allelic series)"
same,binding signal,SIX6 [5],"8.9 upbm affinity estimate (log intensity, higher = more binding, comparable within an allelic series)"
same,binding signal,SIX6 [6],"8.91 upbm affinity estimate (log intensity, higher = more binding, comparable within an allelic series)"
same,binding signal,SIX6 [7],"8.92 upbm affinity estimate (log intensity, higher = more binding, comparable within an allelic series)"
same,binding signal,SIX6 [8],"8.95 upbm affinity estimate (log intensity, higher = more binding, comparable within an allelic series)"
same,binding signal,HOXA2 [9],"7.32 upbm affinity estimate (log intensity, higher = more binding, comparable within an allelic series)"
same,binding signal,SIX6 [10],"9.15 upbm affinity estimate (log intensity, higher = more binding, comparable within an allelic series)"
same,binding signal,SIX6 [11],"8.86 upbm affinity estimate (log intensity, higher = more binding, comparable within an allelic series)"
same,binding signal,HOXA2 [12],"10.4 upbm affinity estimate (log intensity, higher = more binding, comparable within an allelic series)"
same,binding signal,SIX6 [13],"9.08 upbm affinity estimate (log intensity, higher = more binding, comparable within an allelic series)"
same,binding signal,SIX6 [14],"8.85 upbm affinity estimate (log intensity, higher = more binding, comparable within an allelic series)"
same,binding signal,SIX6 [15],"8.92 upbm affinity estimate (log intensity, higher = more binding, comparable within an allelic series)"
same,binding signal,HOXA2 [16],"10.3 upbm affinity estimate (log intensity, higher = more binding, comparable within an allelic series)"
same,binding signal,HOXA2 [17],"7.33 upbm affinity estimate (log intensity, higher = more binding, comparable within an allelic series)"
